Screens as filed in PubChem BioAssay.
TDP1 inh: blocks human tyrosyl-DNA phosphodiesterase 1; AID 485290; 0.28% of 350,000 active; recombinant TDP1, AlphaScreen DNA substrate cleavage; Potency, µM (highest dose often 130 µM), inactives show at the top dose activity change, negative = inhibition, hits mostly inhibitors; Q9NUW8; note: nearly all actives have a fitted effect of over 40% in size
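Compounds were preincubated with Tdp1 (1 nM final) for 15 min at room temperature before substrate (15 nM final) started a 5 min reaction; beads (10 ug/ml final) were then added for 10 min before AlphaScreen detection.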
PLK1 PBD inh: blocks phosphopeptide binding to human PLK1 polo-box domain | AID 720504 | Potency, µM, for inactives: max response, negative = inhibition, most hits filed as inhibitors | Plk1 PBD binding of FITC phosphopeptide, fluorescence polarization | 2.8% of 360,000 active | P53350; note: series mostly up to about 57 µM; nearly all actives have a fitted effect of over 65% in size
Target sequence (P53350 whole entry, looked up, the tested form may be a part): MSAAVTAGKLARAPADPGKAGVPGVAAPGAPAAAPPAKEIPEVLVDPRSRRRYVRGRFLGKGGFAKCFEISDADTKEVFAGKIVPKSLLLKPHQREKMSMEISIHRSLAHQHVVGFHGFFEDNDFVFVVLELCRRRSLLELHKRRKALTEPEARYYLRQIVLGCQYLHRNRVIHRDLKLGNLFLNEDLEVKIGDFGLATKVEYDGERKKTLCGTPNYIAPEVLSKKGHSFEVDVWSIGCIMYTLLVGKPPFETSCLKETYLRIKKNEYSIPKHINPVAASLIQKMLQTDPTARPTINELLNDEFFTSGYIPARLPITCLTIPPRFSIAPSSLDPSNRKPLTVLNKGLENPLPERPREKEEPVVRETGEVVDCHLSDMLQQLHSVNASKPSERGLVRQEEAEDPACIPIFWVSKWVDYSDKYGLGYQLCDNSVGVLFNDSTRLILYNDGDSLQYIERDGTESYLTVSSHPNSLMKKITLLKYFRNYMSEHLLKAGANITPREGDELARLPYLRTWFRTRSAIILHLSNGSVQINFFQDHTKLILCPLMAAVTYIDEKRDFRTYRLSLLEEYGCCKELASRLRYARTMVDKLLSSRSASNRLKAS
DT40 TDP1 CPT: DT40-hTDP1 cell growth loss with CPT | Potency, µM (series often up to 46.2 µM), for the others: top-dose activity change, negative = growth inhibition, hits mostly inhibitors | AID 686979 | 12% of 420,000 active | chicken DT40 Tdp1-/-;hTDP1 cells + 20 nM CPT, ATP luminescence, 48 h; note: nearly all actives have a fitted effect of over 55% in size
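Chicken DT40 Tdp1-/- cells stably complemented with human TDP1 were seeded at 400 cells/well in medium containing 20 nM camptothecin, exposed to pin-transferred compounds, and grown at 37 °C for at least 48 hr. Viability was read as ATP luminescence.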
DT40 TDP1 no CPT: qHTS for Inhibitors of human tyrosyl-DNA phosphodiesterase 1 (TDP1): qHTS in cells in absence of CPT; DT40 Tdp1-/- hTDP1 cells, no CPT, ATP luminescence, 48 h; Potency, µM (highest dose often 46.2 µM), for the others: at the top dose activity change, negative = growth inhibition, usual class: inhibitors; 15% of 420,000 active; note: nearly all actives have a fitted effect of over 55% in size
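DT40 Tdp1-/-;hTDP1 cells, no CPT (DMSO vehicle only), 400 cells/well; compounds pin-transferred; ≥48 hr, 37 °C; CellTiter-Glo 30 min RT dark, luminescence read.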
KAT2A inh: GCN5L2 (KAT2A) acetyltransferase inhibition | Q92830 | GCN5L2 HAT assay, ThioGlo1 CoA-SH fluorescence | Potency, µM (top dose mostly 58.9 µM), for the others: at the highest dose activity change, negative = inhibition, most hits filed as inhibitors | 0.21% of 390,000 active | AID 504327
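Free CoA generated was detected with ThioGlo1 (50uM) fluorescence at Ex340nm/Em540nm, read immediately and after 20 min at room temperature. Enzyme, 20 nM in HEPES pH 7.5 buffer, saw compounds 15 min before adding 75uM H3(1-25) peptide and 70uM acetyl-CoA.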
VDR inh: vitamin D3 receptor (human) inhibition; VDR-SRC2-3 peptide fluorescence polarization, 2 h; 0.93% of 400,000 active; Potency, µM, for the others: max response, negative = inhibition, most hits filed as inhibitors; AID 504847; P11473
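The screen uses fluorescence polarization to detect compounds that interfere with recruitment of the SRC2-3 coactivator peptide to VDR; plates are read after 2 h at room temperature.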
* marks the source's active call; other numbers are inactive results; ? = inconclusive; / = no result given; [ ] = remark or other dose. Shown are actives, neighbours in structure and some others; about 18% of the full set was active somewhere. Calls come from the whole dose curve; as a rule, active = well fitted curve in the direction sought with a large enough effect; inconclusive = small, poorly fitted or top-dose-only effect, or another doubt; inactive = no such curve, though single readings can be large; an effect the other way counts as inactive or inconclusive. % is set by controls: 0 for no effect and ±100 for the full control effect; potency is the fitted concentration of half-maximal effect.

SMILES	TDP1 inh	PLK1 PBD inh	DT40 TDP1 CPT	DT40 TDP1 no CPT	KAT2A inh	VDR inh
CCOC(=O)N1CCN(C(=O)CSCC(=O)Nc2nc(-c3ccc(-c4ccccc4)cc3)cs2)CC1	8.7%	-0.9%	3.26µM*	3.26µM*	-0.4%	10.9%
CCn1c(N2CCN(CC(=O)Nc3cccc(C)c3C)CC2)nc2ccccc21	1.9%	-5.3%	-22.9%	20.6µM*	-6.6%	12.0%
CC[C@H](C)[C@H](NC(=O)[C@H](C)NC(=O)[C@H](CC(=O)O)NC(=O)[C@H](CO)NC(=O)[C@@H](N)Cc1cnc[nH]1)C(=O)N[C@@H](Cc1ccccc1)C(=O)N[C@H](C(=O)N[C@@H](CCC(N)=O)C(=O)N[C@@H](CCC(N)=O)C(=O)N[C@@H](Cc1ccc(O)cc1)C(=O)N[C@@H](CO)C(=O)N[C@@H](CCCCN)C(=O)N[C@@H](CC(C)C)C(=O)N[C@@H](CC(C)C)C(=O)N[C@@H](C)C(=O)N[C@@H](CCCCN)C(=O)N[C@@H](CC(C)C)C(=O)N[C@@H](C)C(=O)N[C@@H](CC(C)C)C(=O)N[C@@H](CCC(N)=O)C(=O)N[C@@H](CCCCN)C(=O)N[C@@H](Cc1ccc(O)cc1)C(=O)N[C@@H](CC(C)C)C(=O)N[C@@H](C)C(=O)N[C@@H](CO)C(=O)N[C@H](C(=O)N[C@@H](CC(C)C)C(=O)NCC(=O)N[C@@H](CO)C(=O)N[C@@H](CCCNC(=N)N)C(=O)N[C@H](C(=O)N[C@@H](CO)C(=O)N1CCC[C@H]1C(=O)N1CCC[C@H]1C(=O)N1CCC[C@H]1C(N)=O)[C@@H](C)O)[C@@H](C)CC)[C@@H](C)O	7.5%	/	/	/	?	41.3%
O=C(CCN1C(=O)/C(=C/c2cccs2)SC1=S)Nc1ccc(C(=O)O)c(O)c1	0.7%	26.7µM*	0.7%	3.7%	?	8.7%
COc1cc(N=C2C(=O)N3c4c(cccc42)C(C)=CC3(C)C)cc(OC)c1	9.5%	-8.8%	6.51µM*	5.17µM*	-5.1%	?
CCN(c1ccccc1)S(=O)(=O)c1ccc(C(=O)Nc2cc(C)ccn2)cc1	0.9%	-3.5%	16.4µM*	18.4µM*	0.6%	-21.9%
CCOc1cccc2sc(NC(=O)CS(=O)(=O)c3ccc(C)cc3)nc12	10.4%	/	-9.8%	-27.3%	3.8%	16.1%
COc1ccc(-c2cc(=O)oc3cc(OC(C)C(=O)NCc4ccccn4)ccc23)cc1 (centres undefined)	/	-2.6%	20.6µM*	?	-22.3%	-19.5%
CC(C)C(=O)Nc1ccc(Sc2ccc(F)cc2)cc1	-3.9%	0.2%	16.4µM*	16.4µM*	-5.3%	-2.1%
Cc1ccc(Cc2c(-c3ccc(Cl)cc3)nc3c(Cl)cc(C(F)(F)F)cn23)cc1	/	0.7%	?	18.4µM*	/	/
CCOC(=O)Cn1c(=O)n(C2CCCCC2)c2nc(-c3cccc(C)c3)nc(C(N)=O)c21	0.6%	/	?	-6.0%	2.7%	12.3%
COc1ccccc1CNS(=O)(=O)c1ccc2c(c1)NC(=O)CO2	0.2%	-9.6%	-14.3%	6.2%	-23.3%	-8.5%
COc1ccc(C(=O)C(CN2CCOCC2)c2ccccc2)cc1F (centres undefined)	3.9%	-14.1%	4.11µM*	2.59µM*	-2.6%	?
CCC(=O)N(Cc1ccc(S(N)(=O)=O)cc1)C1CC(=O)N(c2ccccc2)C1=O (centres undefined)	0.0%	-4.0%	8.7%	-0.1%	-6.0%	2.5%
COc1ccc(OC)c(CCNC(=O)c2cc3c(s2)-c2c(C)cccc2OC3)c1	-8.8%	/	11.6µM*	7.31µM*	-1.2%	?
COc1ccc(/C=C/C(=O)N2CCc3c(cnc(C)c3CNS(=O)(=O)c3cccs3)C2)cc1	/	/	0.2%[9.04 µM]	?	/	/
CC(C)(C)CNC(=O)[C@]1(C)CCC[C@@]2(C)C3CC[C@@]4(C)C[C@]3(CCC21)CC4=O (some centres undefined)	0.8%	3.6%	?	23.1µM*	-0.5%	0.0%
Cc1ccc(S(=O)(=O)N2CC3C(=O)C[C@@H](c4ccccc4)N(S(=O)(=O)c4cccc(Cl)c4)C3CC2c2ccccc2)cc1 (some centres undefined)	/	-1.6%	?	23.1µM*	/	/
CCOC(=O)c1cc(C)n(CC2CCC(C(=O)Nc3ccc(C(=O)OC)cc3)CC2)c1C (centres undefined)	2.8%	/	23.1µM*	18.4µM*	2.8%	15.5%
COc1cc(-c2nnc(SCC(=O)c3ccc(C)cc3)o2)cc(OC)c1OC	5.3%	-8.8%	?	23.1µM*	-24.3%	6.0%
O=C(NCc1ccccn1)c1cc(Cl)ccc1OCc1ccccc1	-3.6%	-7.7%	?	?	-25.2%	-10.8%
CC(C)c1nn2c(=O)cc(COC(=O)c3cccc(NC(=O)c4ccccc4F)c3)nc2s1	3.8%	/	?	?	-2.4%	8.4%
Cc1ccccc1C	16.1%	/	/	/	/	/
COC(=O)C1=C(C)N(Cc2ccccc2)C(=NCCCCO)N[C@H]1c1cccc(C(F)(F)F)c1	0.0%	1.3%	23.1µM*	?	-1.1%	-13.5%
CN(CC(=O)Nc1ccc(Cl)cc1)CC(=O)Nc1sc2c(c1C(N)=O)CCC2	/	2.6%	20.6µM*	14.6µM*	/	/
SMILES	TDP1 inh	PLK1 PBD inh	DT40 TDP1 CPT	DT40 TDP1 no CPT	KAT2A inh	VDR inh
CC(C)(C)c1ccc2c(c1)OC(C(=O)N/N=C/c1ccc([N+](=O)[O-])o1)CO2 (centres undefined)	8.2%	?	16.4µM*	11.6µM*	0.4%	-15.9%
CCn1c(=O)cc(SCC(=O)NCc2ccccc2OC)c2ccccc21	4.6%	/	?	23.1µM*	-1.8%	9.6%
COc1ccc(NC(=O)Cn2nnc(-c3ccccc3NS(=O)(=O)c3ccc(OC)cc3)n2)cc1	4.6%	3.2%	?	?	-7.9%	-9.3%
CC(C)[C@H](NC(=O)c1c(F)cccc1F)C(=O)OCC(=O)NNC(=O)c1ccccc1	/	-3.8%	-22.4%	-20.4%	/	/
c1ccc(COc2cccc(-c3cc4nc(NCCOc5ccccc5)ccn4n3)c2)cc1	/	-5.8%	?	?	/	/
COc1ccc(CCCc2nnc(SCC(=O)Nc3ccccc3F)o2)cc1	0.0%	-3.9%	-15.0%	-20.0%	-4.2%	-14.2%
CCOc1ccc(OCCn2c(=S)[nH]c3ccccc32)cc1	/	13.4µM*	-7.1%	-26.3%	-5.9%	?
COc1ccc(-c2csc(NC(=O)c3ccccc3Br)c2C(=O)O)cc1	/	-14.5%	1.9%	1.2%	4.3%	-14.3%
CC(=O)c1ccc(NC(=O)c2nn(C)c3c2CS(=O)(=O)c2ccccc2-3)cc1	6.5%	/	-17.5%	-12.2%	-2.5%	6.0%
CCCn1cc(S(=O)(=O)c2ccc(C)c(C)c2)c(=O)c2cc(F)c(N3CCC(C)CC3)cc21	-8.7%	/	5.1%	-23.4%	-4.3%	9.1%
O=C(CSCC(=O)N1CCOCC1)Nc1nc(-c2ccccc2)cs1	/	-6.9%	-4.8%	-10.8%	-6.7%	0.9%
COC(=O)c1ccc(C)c(-n2c(C)cc(C=O)c2C)c1	0.0%	0.0%	-11.2%	?	-2.6%	7.9%
CSc1nc(SC(C)C(=O)O)c2c3c(sc2n1)COC(C)(C)C3 (centres undefined)	2.8%	-19.0%	-21.4%	-2.5%	-7.3%	-11.3%
Cc1ccc(-n2[nH]c(C)c(/C=N/NC(=O)c3ccc(O)cc3O)c2=O)cc1	/	-18.5%	11.6µM*	5.17µM*	-13.4%	12.0%
